From PubChem BioAssay AID751 (NMMLSC, 2007)
Screen size: about 24,000 compounds; about 40 (0.2%) were called active.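 Rule for the calls: active = inhibition of disassembly above about 33% (limit read from the data); inconclusive = likely self-fluorescent, control bead median signal at least 40; inactive = the rest.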 The list comes from a sample in which actives are over-represented; it also holds similar structures and randomly drawn compounds.

Tested on: 26S proteasome (yeast, GFP-tagged, ATP-dependent disassembly)
Assay: blockers of yeast 26S proteasome breakdown – biochemical, bead-based flow cytometry, GFP-tagged proteasome, primary screen (AID 751);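 note: plate controls were ATP control with full disassembly for no effect and ATP-gamma-S intact proteasomes for full effect; higher percent means more bead fluorescence retained so stronger block of disassembly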
Conditions: anti-FLAG beads, hits give high values, concentration not given here

Inhibition of disassembly, inactive:
O=S(=O)(NCc1ccccc1Cl)c1cnc[nH]1 1.99%
COc1cc(C(O)c2nc3ccccc3n2C)cc(OC)c1OC (centres undefined) 1.95%
CCCCNC(=O)c1c[nH]c2ccc(S(=O)(=O)Nc3ccc(OCC)cc3)cc2c1=O 0.53%
Cc1oc(-c2cccc(Cl)c2)[n+]([O-])c1C -1.38%
O=C(c1ccc2c(c1)N(Cc1ccc(F)cc1)C(=O)CS2)N1CCOCC1 3.05%
Nc1nonc1C(=O)NCCc1ccccc1 -0.31%
COc1ccc(CCNC(=O)c2cc(-c3ccc4c(c3)OCO4)on2)cc1OC -0.34%
CCOc1ccc(OCC)c(NC(=O)C(NS(=O)(=O)c2ccc3c(c2)oc(=O)n3C)C(C)C)c1 (centres undefined) -0.66%
COc1ccc(N2C(=O)C3CCCN3C2c2cccc(OC)c2)cc1 (centres undefined) 0.89%
C=CCn1c(COc2ccccc2F)nnc1SCC(=O)N1CC(=O)Nc2ccccc21 -0.82%
COc1ccccc1N1CCN(c2nc3ccccc3n3nnnc23)CC1 22.2%
CCN(CC)S(=O)(=O)c1ccc(NC(=O)CN(c2cccc(F)c2)S(C)(=O)=O)cc1 2.21%
Cc1ccc(N(C(=O)CC2NC(=O)NC2=O)C2(C(=O)NC3CCCC3)CCCCC2)cc1 (centres undefined) -0.11%
CCCn1cc(SCC(N)=O)c2ccccc21 -0.93%
CCC(C(=O)Nc1ncccn1)(C(F)(F)F)C(F)(F)F -0.33%
Cc1noc(C)c1S(=O)(=O)Nc1ccc(C(=O)O)cc1 1.24%
CCOC(=O)C1CCN(C(=O)Cc2c(C(=O)O)[nH]c3ccccc23)CC1 1.78%
Cc1cccc(NC(=O)CSc2nc3c(c(=O)[nH]2)CCC3)c1C 0.47%
CC1CCC(NC(=O)c2ccc(N3CCCC3=O)cc2)CC1 (centres undefined) 5.08%
Nc1nc(SCCOc2ccccc2)n[nH]1 1.41%
O=C(CSc1nc2[nH]ncc2c(=O)n1-c1ccccc1)N1CCCc2ccccc21 3.12%
CN1C(=O)c2ccccc2C(C(=O)NCCCN2CCCC2)C1c1c[nH]c2ccccc12 (centres undefined) 1.77%
COc1ccc(NC(=O)CN2CCN(S(=O)(=O)c3ccc(F)cc3)CC2)cc1Cl 0.32%
Cc1ccc(C(c2sc3nc(C)nn3c2O)N2CCN(c3ccccc3)CC2)cc1 (centres undefined) -0.53%
